We go through 32 compounds from PubChem BioAssay (EPA / NIEHS).

Records with an inconclusive call do not appear. Calls of active or inactive are those of the source. How the source made its calls: active means hit-call score of the fitted dose curve at least 0.9, where 1 is the maximum; inconclusive means response in the unintended direction; inactive means score below 0.9.

Assay [1] can be described thus: ATG_XTT_Cytotoxicity: Cytotoxicity Assessment in the Attagene TRANS-FACTORIAL HepG2 Assay (AID 2283584). The essentials:
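HepG2 cells transiently transfected with GAL4-UAS multiple reporter units, dosed 24 h; cytotoxicity read by XTT as loss of signal versus DMSO baseline.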

The nature of assay [2]: TOX21_p53_BLA_p2_viability: Viability Assessment in the Tox21 HCT-116 p53 Agonism Beta-lactamase Assay, Phase 2 (AID 2283591).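 Further: compound exposure lasted 16 h at 37 °C; actives lower the ATP signal meaning cytotoxicity.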 The essentials:
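Cytotoxicity readout: CellTiter-Glo ATP luminescence, 30 min at room temperature, after the beta-lactamase read. Cells were HCT116 exposed 16 h at 37C to compounds pin-transferred at 217-fold dilution from DMSO stocks.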

Assay [3] can be described thus: TOX21_p53_BLA_p3_viability: Viability Assessment in the Tox21 HCT-116 p53 Agonism Beta-lactamase Assay, Phase 3 (AID 2283593).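 Further: cells exposed to compound for 16 h before reading.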 An outline of the steps:
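Cellular ATP was quantified by CellTiter-Glo luminescence, read after 30 min at room temperature. Beforehand, HCT116 cells (4000/well) received compound 5 h post-seeding, 217-fold diluted from DMSO, then incubated 16 h at 37C.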

Assay [4] has as its target Cellular tumor antigen p53 (Homo sapiens) (UniProt P04637). Description: TOX21_p53_BLA_p3_ratio: Tox21 HCT-116 p53 Agonism Beta-lactamase Assay, Ratio, Phase 3 (AID 2283596). The essentials: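 HCT116 p53-bla cells (4000/well) given compound in DMSO (217-fold dilution) after 5 h, incubated 16 h at 37C. CCF4-AM substrate 2 h at room temperature; 460/530 nm emission ratio, gain fitted against DMSO.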

The target is the same in assay [5]. Description: TOX21_p53_BLA_p5_ratio: Tox21 HCT-116 p53 Agonism Beta-lactamase Assay, Ratio, Phase 5 (AID 2283599). An outline of the steps:
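Beta-lactamase reporter ratio (blue 460 nm over green 530 nm, 405 nm excitation) after 2 h CCF4-AM loading, in HCT-116 cells exposed 16 h at 37 C to compounds pinned at 217-fold dilution. Increases relative to DMSO baseline scored.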

Assay [6] in a line: TOX21_p53_BLA_p5_viability: Viability Assessment in the Tox21 HCT-116 p53 Agonism Beta-lactamase Assay, Phase 5 (AID 2283600). The essentials:
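HCT-116 p53 beta-lactamase reporter cells, 4000/well, were exposed to compound (pin transfer, 217-fold dilution) for 16 hours at 37C. Cellular ATP was read by CellTiter-Glo luminescence after 30 min at room temperature.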

Assay [7] concerns the target Cellular tumor antigen p53 (Homo sapiens) (UniProt P04637). Description: TOX21_p53_BLA_p2_ratio: Tox21 HCT-116 p53 Agonism Beta-lactamase Assay, Ratio, Phase 2 (AID 2283592). The essentials:
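HCT-116 cells with p53-responsive beta-lactamase reporter, 4000 cells/well, preincubated 5 h, then compound in DMSO (217-fold dilution) for 16 h at 37C. CCF4-AM substrate 2 h at room temperature; 460/530 nm emission ratio fitted upward versus DMSO.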

Assay [8] can be described thus: TOX21_p53_BLA_p4_viability: Viability Assessment in the Tox21 HCT-116 p53 Agonism Beta-lactamase Assay, Phase 4 (AID 2283597).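 Further: hits lower the luminescence signal meaning cytotoxicity.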 The essentials: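 HCT-116 p53-bla cells, 4000/well, dosed after 5 h attachment and incubated 16 h at 37 °C, 5% CO2. Viability from CellTiter-Glo ATP luminescence after 30 min at room temperature, taken after the beta-lactamase read; loss of signal indicates cytotoxicity.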

The target in assay [9] is Cellular tumor antigen p53 (Homo sapiens) (UniProt P04637). Description: TOX21_p53_BLA_p4_ratio: Tox21 HCT-116 p53 Agonism Beta-lactamase Assay, Ratio, Phase 4 (AID 2283601). An outline of the steps:
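Signal is the blue/green (460nm/530nm) ratio of cleaved versus uncleaved CCF4-AM substrate, read after 2 h substrate loading. Cells were HCT116 carrying the p53-responsive beta-lactamase reporter, dosed 16 h at 37C, 5% CO2; CellTiter-Glo measured in parallel.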

Sequence of Cellular tumor antigen p53 (Homo sapiens) (P04637 whole entry, looked up): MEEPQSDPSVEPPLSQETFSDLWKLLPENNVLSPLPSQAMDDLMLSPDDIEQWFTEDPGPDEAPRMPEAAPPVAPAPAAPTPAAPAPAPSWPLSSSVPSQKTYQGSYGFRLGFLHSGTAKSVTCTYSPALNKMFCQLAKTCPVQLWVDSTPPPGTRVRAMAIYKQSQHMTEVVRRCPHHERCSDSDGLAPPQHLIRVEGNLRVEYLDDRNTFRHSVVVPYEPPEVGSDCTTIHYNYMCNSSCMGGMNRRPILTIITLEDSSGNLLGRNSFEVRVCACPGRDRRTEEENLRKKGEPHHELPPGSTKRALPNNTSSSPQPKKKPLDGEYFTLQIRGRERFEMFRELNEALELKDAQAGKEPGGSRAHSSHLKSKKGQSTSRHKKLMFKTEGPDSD

On to `Cc1ccc(N)c(S(=O)(=O)O)c1`, for which the call in [1], in assay [2], in assay [3], in [4], in assay [5] and in assay [6] was inactive.
Turning to `CC(=O)C(C)O` (configuration not stated), the outcome in assay [1], in assay [7], in assay [3], in [4], in assay [8] and in assay [5] was inactive. In assay [9], the result was inactive.
Broadly, the AC50 is the concentration at which the activity in the assay is half-maximal. Consider `Cc1cc(=O)oc2cc(N(C)C)ccc12`, for which the compound was called inactive in assay [1], in assay [3] and in assay [8]. The AC50 is 51.5 µM (active) in assay [7], 50.6 µM (active) in assay [4], 47.9 µM (active) in assay [5] and 53.6 µM (active) in assay [9].
For the compound `CC(C)NCC(O)COc1ccc(CC(N)=O)cc1` (configuration not stated), the result in assay [1], in assay [2], in assay [7], in assay [5] and in assay [6] was inactive.
Consider `CC(=O)OCCCc1ccccc1`, for which the result in assay [1], in [7], in assay [3], in assay [4], in [5] and in assay [9] was inactive.
Turning to `OC[C@H]1O[C@@H](Oc2ccc(O)cc2)[C@H](O)[C@@H](O)[C@@H]1O`, the call in assay [1], in [7], in assay [3], in [4], in assay [8] and in assay [5] was inactive. The outcome in assay [6] and in [9] was inactive.
Consider `CS(C)=O`, for which the outcome in assay [1], in assay [7], in assay [3], in [4], in assay [8] and in assay [5] was inactive. Further, the outcome in assay [6] and in [9] was inactive.
Consider `O=[N+]([O-])c1cccc(Cl)c1`, for which the compound was classed as inactive in assay [1], in assay [7], in assay [3], in assay [4], in [5] and in assay [9].
On to `COc1cc(CCC(C)=O)ccc1O`, for which the result in assay [1], in [7], in assay [3] and in assay [5] was inactive.
Take `OCC(O)c1ccccc1` (configuration not stated): the outcome in [1], in assay [7], in assay [3], in assay [8], in [5] and in assay [9] was inactive.
With `Cc1ccc(S(N)(=O)=O)cc1`, the outcome in [1], in assay [7], in assay [3], in [4], in assay [5] and in assay [9] was inactive.
Regarding `O=C(Nc1ccc2c(O)c(N=Nc3ccc(N=Nc4ccc(S(=O)(=O)O)cc4)cc3)c(S(=O)(=O)O)cc2c1)c1ccccc1`, the compound was classed as inactive in assay [1], in assay [2], in [8] and in [9].
`CCCCC(CC)(CO)CO`: the outcome in assay [1], in assay [7], in assay [3], in [5], in [6] and in assay [9] was inactive.
As to `CC(C)OCCO`, the outcome in assay [1], in assay [7], in [3], in [4], in assay [8] and in assay [5] was inactive. In addition, the result in assay [6] was inactive.
Consider `C=COCCOCCOC=C`, for which the call in assay [1], in [2], in assay [4], in assay [8] and in [9] was inactive.
With `Cc1occc(=O)c1OC(=O)C(C)C`, the compound was classed as inactive in assay [1], in [7], in [3] and in assay [4].
Turning to `O=C1OC[C@H](Cc2cccc(O)c2)[C@H]1Cc1cccc(O)c1`, the result in [1], in [2], in assay [5], in [6] and in assay [9] was inactive.
Take `COC(C)(C)CC(C)=O`: the call in assay [1], in assay [2], in [3], in [4] and in assay [5] was inactive.
In the case of `Cc1ccc(OC(=O)c2ccccc2O)cc1`, the result in assay [1], in assay [7], in [3], in assay [4], in assay [5] and in assay [6] was inactive.
On to `C[Si]1(C)O[Si](C)(C)O[Si](C)(C)O1`, for which the outcome in assay [1], in [2], in assay [4] and in [9] was inactive.
`c1ccc(CCc2ccccc2)cc1`: the call in [1], in assay [2], in assay [7], in assay [5], in [6] and in assay [9] was inactive.
As to `Cc1c(C2(c3cc(Br)c(O)c(Br)c3C)OS(=O)(=O)c3ccccc32)cc(Br)c(O)c1Br`, the compound was classed as inactive in assay [1], in [2], in [4], in assay [6] and in [9]. Moreover, the half-maximal activity concentration (AC50) is 37.1 µM (active) in [3] and 28.4 µM (active) in assay [8].
In the case of `CCCCCCCC(=O)OCCCCCC`, the outcome in assay [1], in assay [7], in [3], in assay [5], in assay [6] and in assay [9] was inactive.
`CC(C=O)Cc1ccc(C(C)(C)C)cc1` (configuration not stated): the call in [1], in assay [7], in assay [3], in assay [4], in assay [8] and in assay [5] was inactive. Further, the compound was called inactive in [6].
In the case of `CN(C)C(=O)Nc1ccc(Oc2ccc(Cl)cc2)cc1`, the outcome in [1], in [7], in assay [3], in [4], in assay [8] and in [5] was inactive. The call in assay [6] and in assay [9] was inactive.
In the case of `CC=CC=CCOC(=O)C(C)C`, the outcome in [1], in [2], in [3], in assay [4] and in assay [8] was inactive.
As to `Cc1c(Cl)cccc1[N+](=O)[O-]`, the compound was classed as inactive in assay [1], in assay [7], in assay [3], in assay [4], in assay [5] and in assay [6].
For the compound `O=CN1CCOCC1`, the call in assay [1], in [2], in [7], in assay [5] and in assay [9] was inactive.
Take `CCCCCCCCSCCO`: the outcome in assay [1], in [2] and in [5] was inactive.
As for `Cc1ccc(C)o1`, the compound was classed as inactive in assay [1], in [2], in assay [3], in assay [5] and in [9].
As for `C/C=C(\C)C(=O)OCCc1ccccc1`, the call in assay [2], in assay [7], in assay [3], in assay [4] and in assay [8] was inactive.
Take `O=C(O)c1cccnc1C(=O)O`: the compound was called inactive in assay [1], in assay [4], in assay [5] and in assay [6].
